hgDAF-12 ag: activates the H. glycines DAF-12 receptor ligand-binding domain. 370,000 compounds, 1.8% hits. HEK293 GAL4-hgDAF12 UAS-luciferase reporter, agonist luminescence; normalized to butyrate control. activation, % at 6.8 µM;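 active = activation above a cutoff set at the mean of all screened compounds plus 3 SD, cut at about 10% in these data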;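 also: 0% = DMSO wells and 100% = sodium butyrate wells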
GAA850 FXN act: activators of GAA850 frataxin (FXN) promoter; activation, % at 6 µM; 360,000 compounds, 0.56% hits; HEK293 lucGAA850 FXN promoter luciferase reporter, 24 h; percent of 10 µM SAHA response; AID 540364;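 active = activation above the average of all compounds screened plus 3 SD, cutoff fixed separately per campaign, cut at about 7.5% in these data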;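 also: 0% = DMSO wells and 100% = 10 µM SAHA wells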
ssDAF-12 act: activators of S. stercoralis DAF-12 nuclear receptor; 370,000 compounds, 1% hits; activation, % at 6.8 µM; HEK293 ssDAF-12/GRIP1 lit1-tk-luc reporter, luminescence; % of 3 µM dafachronic acid response;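 active = activation above the mean over all tested compounds plus 3 SD, cut at about 0.9% in these data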;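 also: 0% = DMSO-only wells and 100% = 3 µM delta7-dafachronic acid wells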
hcDAF12 agonist: H. contortus DAF-12 activation, primary screen. AID 652067. activation, % at 6.8 µM. 370,000 compounds, 1.4% hits. HEK293 hcDAF-12 lit1-tk-luc reporter, luminescence; 0% DMSO, 100% Δ7-dafachronic acid;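 active = activation above the mean of all tested compounds plus 3 SD, cut at about 5.5% in these data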;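 also: 100% = response to 3 µM Δ7-dafachronic acid high control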
DAX1 inh-1: DAX1 (NR0B1) inhibition, primary screen; inhibition, % at 6.8 µM; AID 652010; HEK293T StAR-luciferase reporter, SF-1/DAX-1 repression relief; 370,000 compounds, 1.1% hits;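 active = inhibition above the mean over all tested compounds plus 3 SD, cut at about 3.6% in these data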;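 also: 0% = DAX-1 cells with DMSO and 100% = cells lacking DAX-1 with DMSO; higher inhibition means more luminescence from relief of DAX-1 repression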
DAX1 inh-2: inhibitors of human orphan nuclear receptor DAX1 (NR0B1). P51843. HEK293 Gal4-DAX1 luciferase reporter, luminescence. inhibition, % at 6.75 µM. 340,000 compounds, 0.99% hits;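 active = inhibition above the mean over all tested compounds plus 3 SD, cut at about 4.2% in these data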;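 also: 0% = DAX1-transfected cells with DMSO and 100% = empty-vector control cells with DMSO; inhibition shows as a rise in luminescence from relieved DAX1 repression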
Target sequence (P51843 207-470 limits assumed): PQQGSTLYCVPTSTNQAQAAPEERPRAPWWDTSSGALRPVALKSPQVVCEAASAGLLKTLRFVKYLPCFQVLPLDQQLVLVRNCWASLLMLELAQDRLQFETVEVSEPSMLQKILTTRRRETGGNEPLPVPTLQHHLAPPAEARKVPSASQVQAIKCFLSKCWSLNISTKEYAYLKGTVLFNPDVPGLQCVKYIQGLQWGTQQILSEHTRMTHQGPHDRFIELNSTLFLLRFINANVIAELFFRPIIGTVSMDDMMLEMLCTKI
GAA30 FXN cntr: GAA30 FXN promoter activation counter-screen. shares compounds with GAA850 FXN act. AID 588350. HEK293 lucGAA30 FXN promoter luciferase, 24 h; DMSO = 0%, 5 µM ipriflavone = 100%. activation, % at 6 µM. 1,900 compounds, 66% hits;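 active = mean activation above the mean of solvent-only control wells plus 3 SD, cut at about 22% in these data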;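 also: counterscreen of GAA850 promoter hits where activity marks nonselective or luminescence artifacts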
FXN GAA850 conf: GAA850 FXN promoter activation confirmation; HEK293 lucGAA850 FXN promoter luciferase reporter, 24 h; 100% = activation by SAHA; 1,900 compounds, 86% hits; shares compounds with GAA850 FXN act; AID 588351; activation, % at 6 µM;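 active = mean activation above a set limit taken from the primary screen, cut at about 8% in these data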;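 also: 0% = DMSO wells and 100% = 10 µM SAHA wells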
Active calls of the source: *; . = no result given. An excerpt weighted towards active compounds, which were near 4.5% of everything screened.

SMILES	hgDAF-12 ag	GAA850 FXN act	ssDAF-12 act	hcDAF12 agonist	DAX1 inh-1	DAX1 inh-2	GAA30 FXN cntr	FXN GAA850 conf
Cc1ccc(O)c(NC(=O)c2ccc3c(c2)C(=O)N(Cc2cccnc2)C3=O)c1	2	4	-1	1	2	-1	.	.
CCOC(=O)CS(=O)(=O)c1nc(-c2ccc(F)cc2)cc(C(F)(F)F)n1	.	21*	.	.	.	-3	-77	-24
COc1ccccc1CC1(C)C(=O)Nc2ccc(S(=O)(=O)NC3CCCCC3)cc21 (stereo unspecified)	-4	9.1*	-1	-2	-1	.	1	3
O=C(C=Cc1ccccc1)CC(c1ccccc1)N1CCOCC1 (stereo unspecified)	-5	7.8*	-2	0	-2	0	36*	40*
Cc1ccc2c(COC(=O)c3ccccc3Cl)cc(=O)oc2c1	2	8.5*	0	-1	0	1	126*	42*
O=C(CN1CCOCC1)c1c[nH]c2ccccc12	0	1	0	0	0	1	.	.
COc1ccc(NC(=O)c2ccco2)cc1NC(=O)c1cccs1	-4	9.4*	-2	0	0	3	23*	7
COc1ccc(/C=C2\N=C(c3ccccc3)N(c3ccc(C(=O)O)cc3)C2=O)cc1OC	-3	9.3*	-1	-2	0	0	41*	23*
COc1ccc(/C=N/NC(=O)c2ccc3c(c2)OCCO3)cc1[N+](=O)[O-]	3	6	-2	2	0	0	.	.
COc1ccc(-c2c(-c3cc(OC)cc(OC)c3)n(C)c3ccc(-c4ccc(N(C)C)nc4)cc23)cc1	1	2	-1	-2	-1	0	.	.
COc1cc(C(=O)O/N=C2\C=CC(=O)C(C)=C2)cc(OC)c1OC	-4	9.2*	0	1	-1	0	35*	19*
COc1cc(/C=C/c2ccc3cccc(O)c3n2)cc(OC)c1OC	-9	-5	-2	-5	-1	-3	.	.
CCOC(=O)CS(=O)(=O)c1nc(-c2ccccc2)cc(C(F)(F)F)n1	-7	11*	-1	-1	-1	-2	-54	-23
CCN(C[C@H]1N[C@@](C)(C(=O)OC)[C@H]2C(=O)N(Cc3ccccc3)C(=O)[C@@H]12)C(=O)Nc1ccc(OC)cc1	-2	9.4*	-1	1	0	0	27*	9.3*
COc1ccc(CN2CCC2(C)C(=O)Nc2cccc(NS(C)(=O)=O)c2)c2ccccc12 (stereo unspecified)	-2	17*	-2	-3	-2	.	8	19*
O=C(Nc1ccc(F)cc1)Nc1ccc(N2CCOCC2)c2nonc12	3	8.2*	0	0	0	0	103*	32*
CCOC(=O)c1sc(NC(=O)c2ccco2)nc1C	-1	1	-1	2	1	1	.	.
CCN(CC)S(=O)(=O)c1ccc2nc(NC(=O)c3ccco3)sc2c1	7	3	-1	1	1	2	.	.
CS(=O)(=O)N(Cc1ccc(Cl)cc1)c1ccc(C(=O)NCCSc2ccccn2)cc1	-4	-1	-1	-4	-1	-1	.	.
COc1cc(/C=N/NC(=O)c2sc(N)c(C#N)c2C)ccc1O	-1	11*	-1	0	1	-1	-13	44*
O=S(=O)(Nc1ncccn1)c1ccc(NC(=S)Nc2ccccc2)cc1	1	1	-1	0	1	0	.	.
Cc1cc(C)n2cc(CSc3nc4cc(Cl)ccc4o3)nc2n1	-1	0	-1	-1	0	-2	.	.
O=C(NC(=S)NC1CCCCCC1)c1cncc(Br)c1	11*	8.3*	-1	2	2	1	95*	33*

Assay outcomes (PubChem BioAssay)
